Compound activity as filed in PubChem BioAssay.
IL1B secr inh: inhibitors of inflammasome signaling (IL-1 beta secretion); activity change, % at 57.5 µM; hit rate 4.7% among 360,000; THP-1 LPS/ATP IL-1B secretion, AlphaLISA, 16 h; active compounds read low; in the data active means activity change below about -50%; inconclusive means mostly about -30% to -49%
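THP-1 cells pretreated 1 hr with compounds (up to 57.5 uM final), then stimulated with LPS (250 ng/mL final) plus ATP (1.25 mM final); secreted IL-1B measured by AlphaLISA after 16 hr, decreased signal indicating inhibition.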
HT1080 IDH1KD tx: toxicity to HT-1080 IDH1 knockdown cells (counter line). HT-1080 IDH1 knockdown viability, ATP luminescence, 48 h. Potency, µM (top dose mostly 46.1 µM), without a hit: at the highest dose activity, negative = toxicity, actives largely listed as cytotoxic. hit rate 2% among 360,000;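 further: potency means the concentration at half of the fitted maximal effect; 0% = DMSO wells and -100% = cell-free medium wells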
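Viability of IDH1-knockdown HT-1080 fibrosarcoma cells was assessed by CellTiter-Glo after 48 h at 37 °C with titrated compound; concentration-effect curves were classified by fit quality and response size.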
ELG1 DNA repair: blocks ELG1-dependent DNA repair in HEK293T cells | hit rate 2.3% among 330,000 | Potency, µM (series often up to 46.1 µM), for the others: at the top dose activity change, negative = inhibition, usual class: inhibitors | HEK293T ELG1-luciferase reporter, luminescence, 16 h; DNA damage induced by 5-fluorouridine; further: potency means the concentration at half of the fitted maximal effect; nearly all actives have a fitted effect of over 55% in size
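Reporter activity after DNA damage by 5-fluorouridine is monitored. Compound-treated cells incubate 16 hr at 37 °C, then ONE-Glo is added for 30 min before luminescence reading.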
HT1080-NT tox: kills 2HG-producing HT-1080-NT fibrosarcoma cells | HT-1080-NT fibrosarcoma viability, CellTiter-Glo ATP luminescence, 48 h | Potency, µM (highest dose often 46.1 µM), for inactives: at the top dose activity, negative = less viability, most hits filed as cytotoxic | hit rate 1.6% among 360,000 | AID 686970;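 further: NT is the 2HG producing partner of a matched IDH1 knockdown line; potency means the concentration at half of the fitted maximal effect; 0% = DMSO-treated cells and -100% = media-only wells without cells; nearly all actives have a fitted effect of over 55% in size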
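Luminescent CellTiter-Glo readout after 48 hours of compound exposure at 37 degrees C defined viability of HT-1080-NT cells. Activity was normalized to DMSO wells and cell-free media wells; concentration-response curves were fitted and assigned curve classes.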
DT40 TDP1 CPT: growth inhibition of DT40 Tdp1-/-;hTDP1 cells with camptothecin (screen for TDP1 inhibitors); chicken DT40 Tdp1-/-;hTDP1 cells + 20 nM CPT, ATP luminescence, 48 h; Potency, µM (series often up to 46.2 µM), inactives show at the highest dose activity change, negative = growth inhibition, hits mostly inhibitors; hit rate 12% among 420,000; further: potency means the concentration at half of the fitted maximal effect; nearly all actives have a fitted effect of over 55% in size
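Chicken DT40 Tdp1-/- cells stably complemented with human TDP1 were seeded at 400 cells/well in medium containing 20 nM camptothecin, exposed to pin-transferred compounds, and grown at 37 °C for at least 48 hr. Viability was read as ATP luminescence.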
TDP1 cell noCPT: qHTS for Inhibitors of human tyrosyl-DNA phosphodiesterase 1 (TDP1): qHTS in cells in absence of CPT; DT40 Tdp1-/- hTDP1 cells, no CPT, ATP luminescence, 48 h; Potency, µM (highest dose often 46.2 µM), for the others: top-dose activity change, negative = growth inhibition, hits mostly inhibitors; hit rate 15% among 420,000; further: potency means the concentration at half of the fitted maximal effect; nearly all actives have a fitted effect of over 55% in size
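Growth of hTDP1-complemented DT40 Tdp1-knockout cells is measured by ATP luminescence after at least 48 hr compound exposure at 37 °C, with DMSO substituting for the 20 nM CPT used in the parallel screen.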
Active calls of the source: *. Most compounds without a hit are left out; they make up all but 19% or so of the library. Unless noted, the call rests on the fitted dose curve; in most records, active means well fitted curve in the direction sought with a large enough effect; inconclusive means small, poorly fitted or top-dose-only effect, or another doubt; inactive means no such curve, though single readings can be large; an effect the other way counts as inactive or inconclusive. Unless noted, on the % scale 0 is the no-effect control and ±100 the full control effect.

For COC(=O)COc1cccc2c(=O)n(CC(=O)NCc3ccc(F)cc3)ccc12 the results were IL1B secr inh -13, HT1080 IDH1KD tx 3.7µM*, ELG1 DNA repair inconclusive, HT1080-NT tox inconclusive, DT40 TDP1 CPT 1µM* and TDP1 cell noCPT 1.2µM*.
`COc1ccc(NC(=O)CNC(=O)Cn2c(C)cc3ccccc3c2=O)cc1OC` gave IL1B secr inh 3, HT1080 IDH1KD tx 0%, ELG1 DNA repair 8.2µM*, HT1080-NT tox -9%, DT40 TDP1 CPT 13µM* and TDP1 cell noCPT 21µM*.
For Cc1ccc(-n2nc3c(=O)n(CC(=O)NC(C)C)nc(C)c3c2C)cc1 the results were DT40 TDP1 CPT -18% and TDP1 cell noCPT -18%.
For Nc1c(Cl)cc(N=Nc2ccccc2)cc1Cl the results were IL1B secr inh -6, HT1080 IDH1KD tx inconclusive, HT1080-NT tox inconclusive, DT40 TDP1 CPT inconclusive and TDP1 cell noCPT 13µM*.
COc1ccc(C(C)=O)cc1COC(=O)c1c(C)noc1C was read as IL1B secr inh 80, HT1080 IDH1KD tx -28%, ELG1 DNA repair -17%, HT1080-NT tox -27%, DT40 TDP1 CPT inconclusive and TDP1 cell noCPT 15µM*.
`O=C(Nc1ccc(CN2CCOCC2)cc1)c1ccc(-c2cc(Cl)ccc2Cl)o1` gave IL1B secr inh -64*, HT1080 IDH1KD tx inconclusive, ELG1 DNA repair 23µM*, HT1080-NT tox inconclusive, DT40 TDP1 CPT inconclusive and TDP1 cell noCPT 23µM*.
O=C(O)c1nccnc1C(=O)Nc1ccc(Cl)cn1 was read as IL1B secr inh 19, HT1080 IDH1KD tx 2%, ELG1 DNA repair 16%, HT1080-NT tox -1%, DT40 TDP1 CPT -11% and TDP1 cell noCPT -18%.
Screening Cc1cc(N2CCN(C(=O)/C=C/C(=O)O)CC2)c2ccccc2n1 returned IL1B secr inh 10, HT1080 IDH1KD tx -1%, ELG1 DNA repair 21%, HT1080-NT tox 0%, DT40 TDP1 CPT 1% and TDP1 cell noCPT -2%.
`COc1ccc(CCNC(=O)c2cc(-c3ccccc3)c(N3CCOCC3)s2)c(OC)c1OC` gave IL1B secr inh -21, HT1080 IDH1KD tx 0%, ELG1 DNA repair inconclusive, HT1080-NT tox -9%, DT40 TDP1 CPT 8.2µM* and TDP1 cell noCPT 23µM*.
`Cc1ccc(NC(=O)c2c(C)oc3ccc(O)c(CN4CCOCC4)c23)c(C)c1` gave DT40 TDP1 CPT -15% and TDP1 cell noCPT -17%.
For O=C(NCCc1csc(-c2ccccc2)n1)c1ccc(Br)o1 the results were IL1B secr inh 16, HT1080 IDH1KD tx 8%, ELG1 DNA repair -15%, HT1080-NT tox 16%, DT40 TDP1 CPT inconclusive and TDP1 cell noCPT 21µM*.
Nc1nonc1-n1nnc(C(=O)N/N=C/c2cc(Br)cs2)c1-c1ccccc1 was read as IL1B secr inh -92*, HT1080 IDH1KD tx inconclusive, ELG1 DNA repair -19%, HT1080-NT tox -17%, DT40 TDP1 CPT inconclusive and TDP1 cell noCPT inconclusive.
For O=C(Cc1ccccc1)NC1CC(=O)N(c2ccc3c(c2)OCCO3)C1 (stereo unspecified) the results were DT40 TDP1 CPT -4% and TDP1 cell noCPT 5%.
Screening Cc1ccc(S(=O)(=O)c2cn(Cc3ccccc3)c3cc(N4CCCC4)c(F)cc3c2=O)cc1 returned DT40 TDP1 CPT 5.8µM* and TDP1 cell noCPT 5.8µM*.
Screening Cc1ccc(S(=O)(=O)N2[C@H](CC(=O)Oc3ccccc3)OC[C@@H]2C(C)C)cc1 returned IL1B secr inh 15, HT1080 IDH1KD tx -2%, HT1080-NT tox 0%, DT40 TDP1 CPT 13µM* and TDP1 cell noCPT 13µM*.
`O=C(CCC(=O)N1CCN(c2ccccc2F)CC1)N1CCN(c2ccccc2)CC1` gave IL1B secr inh -1, HT1080 IDH1KD tx 3%, ELG1 DNA repair 6%, HT1080-NT tox 4%, DT40 TDP1 CPT inconclusive and TDP1 cell noCPT -29%.
For COc1ccc(-c2nn(-c3ccccc3)cc2C(=O)NCCCn2ccnc2)cc1 the results were IL1B secr inh inconclusive, HT1080 IDH1KD tx -3%, ELG1 DNA repair -18%, HT1080-NT tox -18%, DT40 TDP1 CPT inconclusive and TDP1 cell noCPT -12%.
COc1cc(C(=O)Nc2ccc3nc4n(c(=O)c3c2)CCCCC4)cc(OC)c1OC was read as IL1B secr inh 26, HT1080 IDH1KD tx 18µM*, ELG1 DNA repair inconclusive, HT1080-NT tox inconclusive, DT40 TDP1 CPT inconclusive and TDP1 cell noCPT 23µM*.
Screening O=C(Nc1cccc(C(F)(F)F)c1)c1ccc(-c2ccc(F)c(F)c2)c2ccoc12 returned IL1B secr inh -15, HT1080 IDH1KD tx 26%, HT1080-NT tox inconclusive, DT40 TDP1 CPT inconclusive and TDP1 cell noCPT inconclusive.
Screening O=C1Cc2ccccc2C(=O)N1Nc1ccccc1 returned IL1B secr inh 13, HT1080 IDH1KD tx 18%, HT1080-NT tox -17%, DT40 TDP1 CPT inconclusive and TDP1 cell noCPT inconclusive.
O=C(CSC1=NCCN1)Nc1ccccc1[N+](=O)[O-] was read as IL1B secr inh -119*, HT1080 IDH1KD tx 1%, ELG1 DNA repair inconclusive, HT1080-NT tox 0%, DT40 TDP1 CPT inconclusive and TDP1 cell noCPT 21µM*.
`Cc1cc(=O)n2nc(N3CCCC3C(=O)Nc3cccc(F)c3)sc2n1` (stereo unspecified) gave IL1B secr inh 16, HT1080 IDH1KD tx -9%, ELG1 DNA repair 7%, HT1080-NT tox 0%, DT40 TDP1 CPT 0% and TDP1 cell noCPT -25%.
`CCCN1C(C(=O)c2ccccc2)=C(OC(=O)COc2ccc(C)cc2)c2ccccc2S1(=O)=O` gave DT40 TDP1 CPT 4.1µM* and TDP1 cell noCPT 5.2µM*.
Fc1ccc(-c2csc(NC(=S)Nc3ccccc3)n2)cc1 was read as IL1B secr inh 31, HT1080 IDH1KD tx -20%, ELG1 DNA repair 2%, HT1080-NT tox -19%, DT40 TDP1 CPT 21µM* and TDP1 cell noCPT inconclusive.
